# Source: PubChem
# Sampled rows, rich in hits. Any-hit rate of the full collection: about 12%.
# G9a block: qHTS Assay for Inhibitors of Histone Lysine Methyltransferase G9a. AID 504332, 2011. Potency, µM (series often up to 102 µM), inactives show at the highest dose activity, negative = inhibition, usual class: inhibitors. G9a H3K9 monomethylation, AlphaScreen, 2 h. Histone-lysine N-methyltransferase EHMT2 (Homo sapiens), Q96KQ7. 350,000 tested, 8.8% active; also: potency is read from the fitted curve at half-maximal effect; % is scaled to controls: 0 for no effect and ±100 for the full control effect; nearly all actives have a fitted effect of over 75% in size
#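 Using a bead-based AlphaScreen, monomethylated H3K9 product from 2 h room-temperature reactions (G9a 20 nM, peptide 500 nM, SAM 20 uM) was detected with 0.5 ug/mL rabbit anti-H3K9me1 antibody.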
# HP1b chromo inh: HTS for Inhibitors of HP1-beta Chromodomain Interactions with Methylated Histone Tails. Chromobox protein homolog 1 (Homo sapiens), P83916. AlphaScreen HP1-beta / biotin-H3K9me3 peptide binding. Potency, µM (series often up to 114 µM), inactives show at the highest dose activity change, negative = inhibition, hits mostly inhibitors. 390,000 tested, 0.56% active; also: potency is read from the fitted curve at half-maximal effect; nearly all actives have a fitted effect of over 70% in size
#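 Compound inhibition of the preformed complex between 50 nM HP1-beta and 50 nM biotinylated H3K9me3 peptide was read by AlphaScreen. Buffer was PBS pH 7.4 with 0.01% Tween-20. Incubations ran 30 min at room temperature, with 10 ug/mL donor/acceptor beads.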
# BAZ2B block: qHTS Assay for Inhibitors of BAZ2B | Potency, µM (doses to about 114 µM), without a hit: top-dose activity change, negative = inhibition, hits mostly inhibitors | AID 504333, 2011 | AlphaScreen BAZ2B-H3K14Ac peptide displacement | 360,000 tested, 4.4% active; also: potency is read from the fitted curve at half-maximal effect; % is scaled to controls: 0 for no effect and ±100 for the full control effect; nearly all actives have a fitted effect of over 60% in size
#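 Complex of BAZ2B and biotin-H3K14Ac (50 nM apiece) forms over 30 min at RT, then faces library compounds up to 110 uM for another 30 min; AlphaScreen beads added, 20 min dark incubation, luminescence read.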
# PI5P4K alpha inh: qHTS for Inhibitors of phosphatidylinositol 5-phosphate 4-kinase (PI5P4K); Phosphatidylinositol 5-phosphate 4-kinase type-2 alpha (Homo sapiens), P48426; PI5P4Kalpha enzyme, ADP-Glo luminescence, 60 min; active compounds read low; max response, %; 330,000 tested, 1.2% active; AID 652105, 2013; active = max response of -50% or lower; inconclusive = between -30% and -50%; inactive = -30% or higher; also: value at the top dose of about 77 µM; % is scaled to controls: 0 for no effect and ±100 for the full control effect
#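 Compounds were pin-transferred onto PI5P4Kalpha and substrate in HEPES pH 7.4 buffer with EGTA, CHAPS and 5% DMSO. ATP (5 microM final) started the reaction, which ran 60 minutes at room temperature before ADP-Glo detection.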
# JMJD2A Tudor inh: qHTS Assay for Inhibitors of JMJD2A-Tudor Domain; Lysine-specific demethylase 4A (Homo sapiens), O75164; AlphaScreen JMJD2A-Tudor / H3K4me3 peptide binding; Potency, µM (highest dose often 114 µM), for the others: at the top dose activity change, negative = inhibition, usual class: inhibitors; 390,000 tested, 4.4% active; also: potency is read from the fitted curve at half-maximal effect; % is scaled to controls: 0 for no effect and ±100 for the full control effect; nearly all actives have a fitted effect of over 50% in size
# PLK1 PBD inh: qHTS for Inhibitors of PLK1-PDB (polo-like kinase 1 - polo-box domain): Primary Screen. Serine/threonine-protein kinase PLK1 (Homo sapiens), P53350. Plk1 PBD binding of FITC phosphopeptide, fluorescence polarization. Potency, µM, inactives show max response, negative = inhibition, most hits filed as inhibitors. 360,000 tested, 2.8% active. AID 720504, 2013; also: potency is read from the fitted curve at half-maximal effect; series mostly up to about 57 µM; % is scaled to controls: 0 for no effect and ±100 for the full control effect; nearly all actives have a fitted effect of over 65% in size
# Target sequence (P53350 whole entry, looked up, the tested form may be a part): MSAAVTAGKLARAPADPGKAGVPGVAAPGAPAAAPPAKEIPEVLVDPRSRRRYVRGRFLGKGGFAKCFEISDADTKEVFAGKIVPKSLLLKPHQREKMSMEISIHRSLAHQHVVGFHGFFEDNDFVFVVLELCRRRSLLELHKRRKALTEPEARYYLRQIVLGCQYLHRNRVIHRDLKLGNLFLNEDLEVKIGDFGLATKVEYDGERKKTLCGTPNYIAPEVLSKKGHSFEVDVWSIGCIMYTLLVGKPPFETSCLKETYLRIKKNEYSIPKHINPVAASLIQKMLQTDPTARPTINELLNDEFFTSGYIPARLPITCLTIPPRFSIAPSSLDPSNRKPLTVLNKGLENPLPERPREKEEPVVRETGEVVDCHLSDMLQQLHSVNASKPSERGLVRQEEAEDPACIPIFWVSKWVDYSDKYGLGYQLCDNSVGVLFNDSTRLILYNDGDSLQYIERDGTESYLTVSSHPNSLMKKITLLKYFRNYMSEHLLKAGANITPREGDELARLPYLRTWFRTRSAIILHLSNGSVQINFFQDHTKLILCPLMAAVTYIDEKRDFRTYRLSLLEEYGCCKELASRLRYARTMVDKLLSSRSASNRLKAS
# * marks the source's active call; other numbers are inactive results; ? = inconclusive; nt = not tested or not shown; [ ] = another dose, or the depositor's remark. Unless noted, calls follow the shape of the dose curve; as a rule, active = well fitted curve in the direction sought with a large enough effect; inconclusive = small, poorly fitted or top-dose-only effect, or another doubt; inactive = no such curve, though single readings can be large; an effect the other way counts as inactive or inconclusive.
SMILES,G9a block,HP1b chromo inh,BAZ2B block,PI5P4K alpha inh,JMJD2A Tudor inh,PLK1 PBD inh
CCOC(=O)c1cc(C(=O)OCC)c(=O)[nH]c1SCc1ccccc1,-18%,60%,-36%,-4,5%,-24%
Cc1ccc(NC(=O)c2cc(S(=O)(=O)NC3CCCCC3)ccc2F)cc1Cl,-22%[59 µM],15%,-27%,nt,-20%,nt
CCn1cc(C(=O)N2CCN(c3ccccc3F)CC2)c(=O)c2cc(S(=O)(=O)N(C)C3CCCCC3)ccc21,?,6%,nt,nt,-25%,nt
CCOc1ccc(CNCc2c(C(=O)O)c(C)n(Cc3ccc(F)cc3Cl)c2C)cc1,-27%[59 µM],-21%,?,nt,-34%,nt
COc1cc(/C=C(\C#N)c2nnc(N3CCOCC3)n2-c2ccccc2)ccc1O,?,21%,-2%,1,-13%,-1%
COc1ccc(NC(=O)CN(C)C(=O)CCCc2c[nH]c3ccccc23)cc1,45µM*,-5%,?,4,?,2%
Cc1nc2ccc(N=NC3=C(O)CCCC3=O)cc2s1,40µM*,30%,-34%[57.1 µM],-27,?,-11%
COc1cc(-c2nc3ccccn3c2/N=C/c2ccc(F)cc2)ccc1O,35µM*,?,?,1,?,-5%
Cc1ccc2nsnc2c1NC(=S)NC(=O)c1ccco1,3.2µM*,-5%,-27%,-8,-28%,?
CCCCc1nc(NCc2ccccc2)c(C#N)c2c1COC(C)(C)C2,-2%,26%,4%,-1,2%,-11%
COCc1cc(C2C(C(=O)c3ccco3)=C(O)C(=O)N2CCOCCO)ccc1O (stereo not drawn),?,-7%,?,-8,50µM*,-10%
c1ccc(CSc2nc3ncncc3[nH]2)cc1,-48%,52%,-4%,2,-13%[11.4 µM],-22%
C#CCOCCOCCOCCNc1nc(N2CCN(C(=O)CCCCCCCCCCNC(=O)Cn3cc(C[C@@H](C)O)nn3)CC2)nc(N2CCN(C(=O)CCCCCCCCCCNC(=O)[C@@H]([C@H](C)CC)n3cc(CCCCCN)nn3)CC2)n1,-3%[2.33 µM],?,?,?,56µM*,1%
CO/C([O-])=N/c1c[n+](-c2ccc(C)cc2)no1,20µM*,32%,7%,-10,-23%,-13%
Cc1ccc(NC(=S)NNC(=O)CCn2cc(C)cn2)cc1,50µM*,29%,-2%,nt,-11%,0%
NS(=O)(=O)c1cccc(NC(=O)CCSc2ccc(Cl)cc2)c1,1.4µM*,44%,-6%,-10,9%,12µM*
Cc1cccc(NC(=O)c2ccc(N3CCOCC3)c([N+](=O)[O-])c2)n1,20%[59 µM],-18%,?,-10,?,-4%
COc1ccccc1NC(=O)COC(=O)Cn1cnc2c1c(=O)n(C)c(=O)n2C,nt,45%,nt,2,-1%,0%
CC1CC[C@@]2(OC1)OC1CC3C4CC=C5CC(O)CC[C@@]5(C)C4CC[C@]3(C)C1C2C (stereo partly drawn),-21%[2.33 µM],nt,nt,nt,nt,nt
COc1ccc(-c2oc3c(c2C#CC(C)(C)O)C(OC)CCC3)cc1 (stereo not drawn),nt,nt,nt,-1,nt,-6%
S=c1[nH]nc(-c2ccc(Cl)cc2Cl)n1Cc1ccccc1,?,?,-6%,?,13µM*,3.8µM*
Cc1ccccc1NCC(=O)N/N=C/c1ccc([N+](=O)[O-])cc1,?,20%,-8%,14,-21%,1%
O=C(O)C1CCN(C(=O)CSc2nc3ccccc3s2)CC1,-39%,4%,-14%,-18,-18%[11.4 µM],24µM*
Cc1ccccc1NC(=S)NCCc1c[nH]c2ccccc12,3%[59 µM],-2%[57 µM],?,2,-25%,-12%
COc1ccc(NS(=O)(=O)c2cc3c(cc2C)N(C(C)=O)CCO3)c(OC)c1,10%,36%,7%,-9,-13%,2%
SMILES,G9a block,HP1b chromo inh,BAZ2B block,PI5P4K alpha inh,JMJD2A Tudor inh,PLK1 PBD inh
CN(CC(=O)Nc1cccc(F)c1)S(=O)(=O)c1ccc2c(c1)n(C)c(=O)c(=O)n2C,10%[59 µM],47%,3%,nt,4%,nt
CCOC(=O)N1CCN(C(=O)c2ccc3c(c2)N(Cc2cc(C)ccc2C)C(=O)c2ccccc2S3=O)CC1 (stereo not drawn),22%,38%,-38%,1,-18%,2%
COc1ccc(N2CCN(C(c3ccc(F)cc3)c3sc4nc(-c5ccco5)nn4c3O)CC2)cc1 (stereo not drawn),?,?,40µM*,nt,?,nt
C[C@H](CO)N1C[C@H](C)[C@@H](CN(C)S(=O)(=O)c2ccc3ccccc3c2)OCc2cnnn2CCCC1=O,nt,nt,nt,7,nt,-11%
c1ccc(Nc2cccc(Nc3ccccc3)c2)cc1,16µM*,40µM*,13µM*,-1,32µM*,1%
COc1ccc(NC(=O)CCCN2C(=O)CN(C)C2=O)c(OC)c1,-6%[12.7 µM],-12%,50µM*,-8,50µM*,-2%
CSCCC(C(=O)NC1CCCC1)n1c(C2CC2)nc2ccccc21 (stereo not drawn),nt,nt,nt,-5,nt,-15%
CC1CCC(C(C)C)[C@H](O)C1 (stereo partly drawn),-46%[2.33 µM],nt,nt,nt,nt,nt
CC(C)CN1CC[C@@]2(CCCN(C(=O)c3cccc(F)c3)C2)C1,-3%[12.7 µM],nt,nt,nt,nt,nt
COc1ccc(C(=O)/C=C/C(=O)N(CC(=O)NC2CCCCC2)Cc2ccc(F)cc2)c(O)c1,nt,24%,-13%,-2,-21%,4.2µM*
COc1cc(/C=C2\CCCc3c2nc2ccccc2c3C(=O)O)cc([N+](=O)[O-])c1O,40µM*,?,56µM*,-64*,?,-14%
Oc1ccc(C[C@@H]2CNCCN2CCc2cccc(F)c2)cc1,22%[2.33 µM],11%,5%,3,-24%,-9%
CC(C)(C)n1cnc2cc(NCc3ccc(Br)cc3)ccc21,50µM*,?,32µM*,-9,20µM*,21µM*
O=[N+]([O-])c1ccccc1C1Nc2cccc3cccc(c23)N1,2.8µM*,?,32µM*,-3,40µM*,-18%
CC(=O)N(C)Cc1ccc(C(=O)CSc2nnc(C3CC3)n2C2CC2)cc1,19%[2.33 µM],15%,-5%,-18,-4%,-9%
